Assay results: PubChem BioAssay
Active and inactive are the calls of the source.

Tests used:
[1] = tested on: PRMT1 (protein arginine N-methyltransferase 1); assay: small molecules binding arginine methyltransferase PRMT1 – biochemical, small-molecule microarray, 635 nm fluorescence, primary screen (AID 1088); conditions: higher = more signal;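 note: binding of Prmt1 protein to compounds spotted on small-molecule microarray slides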
[2] = growth effects on S. cerevisiae YJM789 – YJM789 clinical isolate, OD600, 24 h, basal, primary screen (AID 1089); conditions: higher = more signal, called active from +8 up or from −8 down;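 note: growth of clinical yeast isolate S. cerevisiae YJM 789 seeded 1000 cells per well; test concentration not given here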
[3] = S. pombe growth modifiers, basal conditions – strain 972, OD600, 24 h, no modulator, primary screen (AID 1090);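 note: basal condition with compound alone and no growth modifier present; test concentration not given here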; conditions: S. pombe 972 growth, higher = more signal, called active from +8 up or from −8 down
[4] = budding yeast growth modifiers under rapamycin – strain BY4716, OD600, 96 h, primary screen (AID 1091); note: test concentration not given here; conditions: S. cerevisiae BY4716 + rapamycin, higher = more signal, called active from +8 up or from −8 down
[5] = biological target: Torsin-1A-interacting protein 2 (Homo sapiens) (UniProt Q8NFQ8); assay: small molecules binding lysate-expressed LULL1 – cell lysate, human LULL1 lysate, 635/667 nm fluorescence, primary screen (AID 1092); conditions: small-molecule microarray, hLULL1 lysate binding, 635 nm fluorescence; higher = more signal;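 note: probe is lysate of COS7 cells overexpressing human LULL1; score merges per-feature 667 nm fluorescence with signal-to-noise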
[6] = optical density change of DRC41 E. coli – strain DRC41, OD650, 24 h, E. coli filamentation project, primary screen (AID 1093);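 note: MC1000 strain lacking acrAB efflux and sulA so SOS filamentation is blocked; test concentration not given here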; conditions: E. coli DRC41 growth, higher = more signal, called active from +8 up or from −8 down
[7] = probe aLefty2 binding to arrayed compounds – biochemical, biotinylated probe, 635/667 nm fluorescence, primary screen (AID 1094); conditions: small-molecule microarray, higher = more signal;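 note: score merges spot fluorescence near 667 nm with spot signal-to-noise ratio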
[8] = tested on: Noggin (protein binding on small-molecule microarray); assay: small molecules binding Noggin protein – biochemical, 635/667 nm fluorescence, primary screen (AID 1095); conditions: 635 nm fluorescence, higher = more signal;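 note: score merges 667 nm feature fluorescence with signal to noise over triplicate slides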
[9] = biological target: Neurogenic locus notch homolog protein 3 (Homo sapiens) (UniProt Q9UM47); assay: small molecules binding NOTCH3 protein – biochemical, 635/667 nm fluorescence, primary screen (AID 1096); conditions: small-molecule microarray, 635 nm fluorescence, higher = more signal
[10] = probe aEGFR binding to arrayed compounds – biochemical, biotinylated probe, 635/667 nm fluorescence, primary screen (AID 1097); conditions: small-molecule microarray, higher = more signal;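 note: probe is a biotinylated anti-EGFR antibody binding compounds printed on slides; score combines fluorescence near 667 nm and signal to noise of each spot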

Torsin-1A-interacting protein 2 (Homo sapiens), sequence (Q8NFQ8 whole entry, looked up): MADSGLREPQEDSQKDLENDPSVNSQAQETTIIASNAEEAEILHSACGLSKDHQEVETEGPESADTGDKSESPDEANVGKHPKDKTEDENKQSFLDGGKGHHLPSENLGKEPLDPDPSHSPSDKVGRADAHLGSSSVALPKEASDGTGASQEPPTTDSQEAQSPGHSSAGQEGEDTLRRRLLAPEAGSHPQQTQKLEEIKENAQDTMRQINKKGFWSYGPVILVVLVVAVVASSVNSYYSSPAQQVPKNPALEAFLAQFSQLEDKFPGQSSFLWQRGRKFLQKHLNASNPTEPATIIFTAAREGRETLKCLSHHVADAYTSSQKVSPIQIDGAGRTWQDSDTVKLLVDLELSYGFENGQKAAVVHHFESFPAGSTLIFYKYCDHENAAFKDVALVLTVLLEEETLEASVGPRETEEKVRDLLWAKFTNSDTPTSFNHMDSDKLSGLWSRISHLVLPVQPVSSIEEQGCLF
Neurogenic locus notch homolog protein 3 (Homo sapiens), sequence (Q9UM47 whole entry, looked up): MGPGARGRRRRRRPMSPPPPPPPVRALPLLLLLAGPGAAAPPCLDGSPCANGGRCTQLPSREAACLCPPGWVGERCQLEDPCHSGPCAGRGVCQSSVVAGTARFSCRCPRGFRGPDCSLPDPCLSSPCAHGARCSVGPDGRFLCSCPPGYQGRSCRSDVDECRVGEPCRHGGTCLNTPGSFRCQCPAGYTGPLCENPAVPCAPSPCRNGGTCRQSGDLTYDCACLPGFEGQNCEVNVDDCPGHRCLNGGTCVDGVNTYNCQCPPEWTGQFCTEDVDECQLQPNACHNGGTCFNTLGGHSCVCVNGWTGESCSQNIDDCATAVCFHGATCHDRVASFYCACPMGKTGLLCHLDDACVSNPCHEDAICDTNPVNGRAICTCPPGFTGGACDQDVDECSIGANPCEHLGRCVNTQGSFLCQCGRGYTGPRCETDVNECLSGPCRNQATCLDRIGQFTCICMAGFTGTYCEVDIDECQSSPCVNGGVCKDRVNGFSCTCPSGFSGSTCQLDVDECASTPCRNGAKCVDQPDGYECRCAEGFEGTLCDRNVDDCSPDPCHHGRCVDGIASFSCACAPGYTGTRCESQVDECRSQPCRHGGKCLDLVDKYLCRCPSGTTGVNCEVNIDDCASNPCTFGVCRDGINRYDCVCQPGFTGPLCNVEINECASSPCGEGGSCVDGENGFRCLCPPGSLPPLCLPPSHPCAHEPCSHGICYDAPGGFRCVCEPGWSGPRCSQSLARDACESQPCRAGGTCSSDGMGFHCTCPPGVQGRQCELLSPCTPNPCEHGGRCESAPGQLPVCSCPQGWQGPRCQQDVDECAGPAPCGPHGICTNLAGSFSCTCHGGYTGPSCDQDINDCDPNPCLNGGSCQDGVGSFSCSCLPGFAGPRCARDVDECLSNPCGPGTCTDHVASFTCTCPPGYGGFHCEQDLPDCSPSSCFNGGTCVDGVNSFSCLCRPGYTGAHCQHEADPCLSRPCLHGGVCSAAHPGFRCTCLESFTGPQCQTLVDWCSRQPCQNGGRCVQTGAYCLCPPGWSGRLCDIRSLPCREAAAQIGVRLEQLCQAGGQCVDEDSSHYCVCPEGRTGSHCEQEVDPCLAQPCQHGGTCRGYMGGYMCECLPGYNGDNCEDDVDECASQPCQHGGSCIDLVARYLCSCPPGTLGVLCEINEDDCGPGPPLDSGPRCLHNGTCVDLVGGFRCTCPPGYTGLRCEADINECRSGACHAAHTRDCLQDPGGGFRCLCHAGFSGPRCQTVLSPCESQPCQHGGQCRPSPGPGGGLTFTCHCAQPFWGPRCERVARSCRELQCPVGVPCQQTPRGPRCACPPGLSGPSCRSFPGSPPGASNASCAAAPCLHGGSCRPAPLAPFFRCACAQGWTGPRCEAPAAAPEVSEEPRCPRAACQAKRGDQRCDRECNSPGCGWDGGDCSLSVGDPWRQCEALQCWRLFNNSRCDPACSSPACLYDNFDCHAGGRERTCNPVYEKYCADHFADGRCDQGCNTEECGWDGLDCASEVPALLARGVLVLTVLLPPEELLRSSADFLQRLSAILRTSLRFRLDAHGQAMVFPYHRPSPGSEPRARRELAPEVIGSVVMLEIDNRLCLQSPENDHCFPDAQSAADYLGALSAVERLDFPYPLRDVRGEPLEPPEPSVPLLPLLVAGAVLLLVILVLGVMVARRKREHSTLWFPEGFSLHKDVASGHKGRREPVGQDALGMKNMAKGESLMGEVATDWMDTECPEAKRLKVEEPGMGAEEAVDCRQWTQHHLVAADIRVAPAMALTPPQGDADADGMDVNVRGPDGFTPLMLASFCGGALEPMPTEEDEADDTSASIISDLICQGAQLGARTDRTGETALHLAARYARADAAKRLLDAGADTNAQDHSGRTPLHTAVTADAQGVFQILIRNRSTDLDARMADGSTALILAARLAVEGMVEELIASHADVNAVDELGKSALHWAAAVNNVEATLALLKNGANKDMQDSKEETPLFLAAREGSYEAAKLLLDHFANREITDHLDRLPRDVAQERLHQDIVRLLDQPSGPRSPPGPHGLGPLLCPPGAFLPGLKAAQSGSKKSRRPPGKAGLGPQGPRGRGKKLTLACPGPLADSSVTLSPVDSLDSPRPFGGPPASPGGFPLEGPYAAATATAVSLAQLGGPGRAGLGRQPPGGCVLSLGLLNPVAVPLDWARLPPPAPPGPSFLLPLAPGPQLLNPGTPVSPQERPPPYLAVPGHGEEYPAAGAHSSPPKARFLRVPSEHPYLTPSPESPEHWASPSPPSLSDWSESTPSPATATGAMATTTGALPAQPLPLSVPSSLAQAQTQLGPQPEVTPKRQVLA

SMILES | composite z-score [1] | z-score [2] | z-score [3] | z-score [4] | composite z-score [5] | z-score [6] | composite z-score [7] | composite z-score [8] | composite z-score [9] | composite z-score [10]
CCOC(=O)C1=CCC(c2ccccc2)N(S(=O)(=O)c2ccc([N+](=O)[O-])cc2)C1 (stereo not given) | -0.411 | 0.687 (inactive) | 0.668 (inactive) | 1.25 (inactive) | 1.33 | -0.319 (inactive) | -0.0081 | -0.578 | 0.0968 | 0.0506
C=C[C@@H](OC)[C@H](OC(=O)Nc1ccc(SC)cc1)c1ccc(OCCO)cc1 | 1.13 | 0.456 (inactive) | -0.675 (inactive) | 0.0094 (inactive) | 2.11 | 0.0144 (inactive) | -0.057 | 0.822 | 0.82 | -0.039
CN1C(=O)C2C=CC(C(O)c3ccc(F)cc3)N(NC(=O)OC(C)(C)C)C2C1=O (stereo not given) | 0.219 | 1.19 (inactive) | 2.11 (inactive) | 1.71 (inactive) | 3.28 | -1.31 (inactive) | -0.0154 | -0.205 | 0.816 | -0.0531
O=c1cccc(-c2ccco2)o1 | 1.29 | -0.445 (inactive) | -0.311 (inactive) | 0.167 (inactive) | 0.108 | -0.696 (inactive) | -0.0963 | 1.32 | 0.832 | 0.0023
COc1ccc(C#Cc2ccc3c(c2)[C@]2(C(=O)N3)[C@H](C(=O)Nc3nc4ccccc4s3)[C@H]3C(=O)O[C@H](c4ccccc4)[C@H](c4ccccc4)N3[C@@H]2c2ccccc2OCCO)cc1 | 1.36 | 2.56 (inactive) | 1.53 (inactive) | 1.59 (inactive) | 3.08 | 2.62 (inactive) | -0.0949 | 0.486 | 1.13 | -0.106
COCCOC(=O)N1C(=O)[C@@]2(c3cc(C#CCC(C(=O)OC)C(=O)OC)ccc31)[C@H](C(=O)NC[C@H](O)c1ccccc1)[C@H]1C(=O)O[C@H](c3ccccc3)[C@H](c3ccccc3)N1[C@@H]2c1ccc(OCCO)cc1 | 1.56 | 2.22 (inactive) | 2.7 (inactive) | 7 (inactive) | 2.08 | 0.6 (inactive) | -0.109 | 1.69 | 1.04 | 0.0097
NCCCCCNC(=O)[C@H]1C[C@H]2C(=O)N[C@@H](Cc3ccccc3)C(=O)N2[C@H]1c1ccc(O)cc1 | 0.584 | 0.5 (inactive) | -0.335 (inactive) | -0.578 (inactive) | 1.92 | 0.0565 (inactive) | 0.887 | 0.521 | 0.423 | 0.151
CCC(CC)C(O)C1C=CC2C(=O)N(c3ccccc3)C(=O)C2N1Nc1ccc([N+](=O)[O-])cc1 (stereo not given) | 1.53 | -0.255 (inactive) | 1.27 (inactive) | 1.28 (inactive) | 3 | -0.27 (inactive) | 0.323 | 0.0809 | 1.07 | 0.277
CC(=O)NCCCC[C@@H]1NC(=O)[C@@H]2C[C@H](C(=O)NCCCCCCN)[C@H](c3cccc(OCCO)c3)N2C1=O | 0.858 | 0.119 (inactive) | -0.646 (inactive) | -0.831 (inactive) | 2.3 | -0.314 (inactive) | -0.0554 | 0.271 | -0.239 | -0.175
COC(=O)[C@@]1(Cc2ccccc2CN=[N+]=[N-])N=C(c2ccc(OCCCO)cc2)O[C@H]1c1ccccc1 | 1.45 | 0.682 (inactive) | -2.11 (inactive) | 35.9 (active) | 1.94 | 0.77 (inactive) | 0.547 | 0.151 | 0.107 | 0.0209
[N-]=[N+]=NCc1ccccc1C[C@]1(C(=O)N2CCOCC2)COC(c2ccc(OCCCO)cc2)=N1 | 1.5 | -0.486 (inactive) | -5.38 (inactive) | 32.4 (active) | 2.39 | 3.3 (inactive) | 0.273 | -0.296 | 0.364 | 0.0706
C=C(COC)/C(=C/C[C@@H](OC(C)=O)c1ccc(CO)o1)c1cc(C(=O)OC)ccc1OC | 1.02 | 0.932 (inactive) | 0.369 (inactive) | 0.264 (inactive) | 1.81 | 0.0184 (inactive) | -0.166 | 1.07 | 0.711 | -0.0828
COC(=O)[C@@]1(Cc2ccccc2)[C@H]2c3cc(C(=O)N4CCCC4)n(CCSCCO)c3C[C@H]2CN1C(=O)c1ccccc1 | 0.465 | 0.118 (inactive) | 0.307 (inactive) | -0.0727 (inactive) | 3.67 | -1 (inactive) | 0.788 | 0.511 | 0.899 | 0.0971
COCCOC(=O)N1C(=O)[C@@]2(c3cc(C#Cc4ccc(OC)cc4)ccc31)[C@H](c1ccc(OCCO)cc1)N1[C@H](c3ccccc3)[C@H](c3ccccc3)OC(=O)[C@H]1[C@@H]2C(=O)Nc1nc2ccccc2s1 | 1.14 | 1.77 (inactive) | 1.43 (inactive) | 1.96 (inactive) | 2.2 | 1.82 (inactive) | 0.188 | 0.55 | 0.95 | -0.0437
COC(=O)C1=CC(CCCO)=CC(c2ccc(CN3CCCC3)cc2)N(Cc2cc3c(cc2Br)OCO3)C=C1C(=O)OC (stereo not given) | 1.57 | -0.622 (inactive) | -1.23 (inactive) | -0.371 (inactive) | 3.5 | -0.327 (inactive) | 0.639 | 0.719 | 1.01 | 0.481
CC(C)C(=C=CC[C@@H](O)c1cccc(OCCO)c1)C[C@@H](O)COCc1ccccc1 | 0.566 | -0.978 (inactive) | -1.55 (inactive) | -0.845 (inactive) | 0.493 | 1.61 (inactive) | -0.133 | 0.573 | 0.541 | -0.203
C=C(/C(=C/C[C@@H](OC(=O)c1ccncc1)c1cccc(OCCO)c1)c1cnc2ccccc2c1)C(C)C | 1.55 | -2.06 (inactive) | -1.77 (inactive) | 1.29 (inactive) | 2.03 | 0.915 (inactive) | -0.0042 | 1.27 | 1.02 | 0.074
C=CCN1C(=O)[C@]2(O[C@H](CCO)[C@@H]([Si](C)(C)c3ccc(OC)cc3)[C@@H]2C)c2cc(NC(=O)c3ccc(OC)cc3)ccc21 | 1.5 | 0.405 (inactive) | -1.91 (inactive) | 2.89 (inactive) | 0.739 | 0.577 (inactive) | -0.166 | 1.62 | 0.924 | -0.111
COCC(=C=CC[C@H](O)c1cccc(OCCO)c1)C[C@H](O)COCc1ccccc1 | 0.949 | -0.244 (inactive) | -1.43 (inactive) | -0.271 (inactive) | 2.22 | -0.142 (inactive) | 0.084 | 0.546 | 0.237 | 0.0167
O=C1C2C=CC(C(O)C=Cc3ccc([N+](=O)[O-])cc3)N(Nc3ccccc3)C2C(=O)N1c1ccccc1 (stereo not given) | 1.33 | 0.431 (inactive) | 0.102 (inactive) | -0.19 (inactive) | 2.78 | -0.608 (inactive) | 0.349 | 0.505 | 1.04 | -0.0238
COc1ccc(C#Cc2ccc3c(c2)[C@]2(C(=O)N3)[C@H](C(=O)N3CCCCCCC3)[C@H]3C(=O)O[C@H](c4ccccc4)[C@H](c4ccccc4)N3[C@@H]2c2ccc(O)cc2)cc1 | 1.56 | -0.0118 (inactive) | 0.0345 (inactive) | 0.595 (inactive) | 3.12 | 0.209 (inactive) | 1 | 0.719 | 1.1 | 0.426
COCCOC(=O)N1C(=O)[C@@]2(c3cc(C#CCNC(N)=O)ccc31)[C@H](c1ccc(OCCO)cc1)N1[C@H](c3ccccc3)[C@H](c3ccccc3)OC(=O)[C@H]1[C@@H]2C(=O)NC[C@H](O)c1ccccc1 | 1.57 | 2.3 (inactive) | 3.07 (inactive) | 4.91 (inactive) | 2.44 | 0.925 (inactive) | 0.19 | 1.1 | 1.06 | 0.0671
Cc1ccc(S[C@]2(C(=O)NCC(C)C)CC(=O)N(C3Cc4ccccc4C3)[C@@H]2c2ccc(CO)cc2I)cc1 | -0.409 | -0.766 (inactive) | -1.49 (inactive) | 1.51 (inactive) | 0.724 | -0.0979 (inactive) | 0.0349 | -1.45 | -0.933 | -0.294
CC(C)[Si]1(C(C)C)OCc2cc(-c3ccc(-c4ccc(Cl)c(Cl)c4)o3)nc(CCc3ccccc3)c21 | -0.45 | -0.773 (inactive) | -3.07 (inactive) | 0.952 (inactive) | 0.797 | 1.15 (inactive) | -0.19 | 0.0365 | -0.428 | -0.218
CCN(CC)c1ccc(N2CC=CC34O[C@@H]5C=CCCOC(=O)C5[C@H]3C(=O)N(CCO)[C@@H]4C2=O)cc1 (stereo not given in full) | -1.15 | -0.562 (inactive) | -1.07 (inactive) | -0.315 (inactive) | -0.66 | 0.701 (inactive) | -0.235 | -1.42 | -0.477 | -0.201
COCCCNC(=O)[C@@]1(Sc2ccc(C)cc2)CC(=O)N(Cc2ccccc2Cl)[C@@H]1c1ccc(CO)cc1I | -0.76 | -0.89 (inactive) | -2.01 (inactive) | 0.0449 (inactive) | 1.04 | 0.668 (inactive) | -0.0654 | -0.691 | -0.318 | -0.249
COCCOC(=O)N1C(=O)[C@@]2(c3cc(C#CC4=CCCCC4)ccc31)[C@H](c1ccc(O)cc1)N1[C@H](c3ccccc3)[C@H](c3ccccc3)OC(=O)[C@H]1[C@@H]2C(=O)NC[C@H](O)c1ccccc1 | 1.56 | 1.44 (inactive) | 0.236 (inactive) | 3.15 (inactive) | 2.51 | 0.12 (inactive) | -0.003 | 0.782 | 1.07 | 0.0397
O=C1c2ccccc2[C@](Cc2ccccc2I)(C(=O)NC2CC2)[C@H](c2ccc(CO)cc2)N1Cc1ccccc1C(F)(F)F | 1.55 | -0.124 (inactive) | -0.684 (inactive) | 0.341 (inactive) | 2.76 | -1.8 (inactive) | -0.0817 | 0.894 | 1.06 | -0.139
